Reference: PubChem BioAssay (Tox21)
Inconclusive results are not listed. The source made the active and inactive calls. Unless noted, calls come from the whole dose curve; as a rule, active = well fitted curve in the direction sought with a large enough effect in the repeat runs; inconclusive = weak or mixed curves; inactive = no such curve, though single readings can be large; an effect the other way counts as inactive or inconclusive.

Key:
[1] = qHTS assay to identify small molecule agonists of the hypoxia (HIF-1) signaling pathway - cell viability counter screen (AID 1224844; calls by dose curve; note: nearly all actives have a fitted effect of over 50% in size; note: potency is the fitted concentration of half-maximal effect)
In short: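 CellTiter-Glo luminescence read-out, 30 min RT, taken in the same wells as the beta-lactamase HRE reporter assay; HRE-bla ME-180 cells, 0.5% dialyzed FBS, 17 hr compound treatment at 37C, 5% CO2.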

[2] = qHTS assay to identify small molecule agonists of H2AX - cell viability counter screen (AID 1224847; calls by dose curve; note: top concentration of the series differs between compounds; nearly all actives have a fitted effect of over 30% in size)
In short: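 Compounds tested at 15 concentrations were incubated 3 hr at 37C with wild-type CHO-K1 cells; cellular ATP-based luminescence (CellTiter-Glo) indicated viability.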

[3] = qHTS RealTime-Glo MT Cell Viability Assay in HepG2 cells - 24 hour (AID 1224867); note: nearly all actives have a fitted effect of over 50% in size; note: potency is the fitted concentration of half-maximal effect
In short: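 qHTS, HepG2, 600 cells/well, RealTime-Glo (NanoLuc + prosubstrate) added with cells; 5 h preincubation; DMSO compound addition; 37 C; luminescence at 0/8/16/24/32/40 h.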

[4] = A CellTox Green Cytotoxicity Assay to monitor cytotoxicity in HEK293 cells - 0 hour (AID 1224869); note: nearly all actives have a fitted effect of over 50% in size
In short: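 Read-out: fluorescence of a cell-impermeant cyanine dye staining DNA of dead cells, proportional to cytotoxicity. HEK293, 600 cells/well with reagent, compound (23 nL DMSO) added after 5 h; reads at 0, 8, 16, 24, 32, 40 h.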

[5] = qHTS RealTime-Glo MT Cell Viability Assay in HepG2 cells - 40 hour (AID 1224870); note: nearly all actives have a fitted effect of over 50% in size; note: potency is the fitted concentration of half-maximal effect
In short: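 HepG2 cells mixed with RealTime-Glo MT reagents (NanoLuc plus cell-permeant prosubstrate) were seeded at 600 cells/well, incubated 5 h at 37 C/5% CO2, then pinned with compounds in DMSO; nonlytic luminescence tracked viability during 40 h treatment.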

[6] = qHTS RealTime-Glo MT Cell Viability Assay in HEK293 cells - 32 hour (AID 1224868); note: nearly all actives have a fitted effect of over 50% in size; note: potency is the fitted concentration of half-maximal effect; for activity change, negative = cytotoxic: top concentration of the series differs between compounds
In short: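 Assay medium contained NanoLuc luciferase plus cell-permeant prosubstrate, added with HEK293 cells at 600 cells/well. After 5 h at 37 C/5% CO2 compounds were added; plates stayed at 37 C for 40 h with serial luminescence reads.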

[7] = qHTS assay to identify small molecule antagonists of the estrogen related receptor (ERR) signaling pathway from Tox21 library (AID 1224848); note: nearly all actives have a fitted effect of over 50% in size; note: potency is the fitted concentration of half-maximal effect
In short: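 Tox21 10K compounds in DMSO tested for ERR pathway antagonism in NTP's ERR cell line; 18 h, 37 C exposure; ONE-Glo luminescence.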

[8] = qHTS assay to identify small molecule agonists of the estrogen related receptor (ERR) signaling pathway from Tox21 library (AID 1224849; calls by dose curve; note: nearly all actives have a fitted effect of over 15% in size); settings: ERR reporter cell line, ONE-Glo luciferase, 18 h; at 92.4 µM (top of the series) unless noted
In short: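 Luminescence readout (ONE-Glo, 30 min RT) after 18 h compound exposure at 37 C of NTP-supplied ERR reporter cells; cells were plated 6 h before compound addition by pin tool.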

[9] = qHTS assay to identify small molecule agonists of H2AX (AID 1224845; active = well fitted activation curve with a large enough effect in the signal ratio in the repeat runs, not every such curve was filed as active; the % refers to the signal ratio)
In short: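 Wild-type CHO-K1 cells plated overnight, then exposed 3 hr at 37C to compounds at 15 concentrations (0.76% DMSO). Lysed, then HTRF anti-pH2AX(S139)-cryptate/anti-H2AX-d2 detection after 24 hr at room temperature; emissions 665 and 620 nm.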

[10] = qHTS assay to identify small molecule agonists of the hypoxia (HIF-1) signaling pathway (AID 1224846; active = well fitted activation curve with a large enough effect in the signal ratio in the repeat runs, not every such curve was filed as active; the % refers to the signal ratio)
In short: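 Beta-lactamase FRET read-out (CCF4-AM substrate) from ME-180 cells carrying an HRE-driven bla reporter, after 17 hrs compound exposure at 37C/5% CO2. Cells were seeded at 2,000 per well in 0.5% dialyzed FBS medium and preincubated 5 hrs.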
% is set by controls: 0 for no effect and ±100 for the full control effect.

COc1cc(N)c(Cl)cc1C(=O)NC1CCN(Cc2ccccc2)CC1
inactive: Potency [1] | Potency [2] | Potency [3] | Potency [4] | Potency [5]

CCN(O)CC
inactive: Potency [1] | Potency [2] | Potency [3] | Potency [6] | Potency [4] | Potency [5]

CC1CN(c2ccccc2)NC1=O (stereo not drawn)
inactive: Potency [1] | Potency [2] | Potency [3] | Potency [4] | Potency [5]

CCCNC(C)C(=O)Nc1c(C)csc1C(=O)OC (stereo not drawn)
inactive: Potency [1] | Potency [2] | Potency [7] | activity change, positive = activation [8] -1.49% [at 42.5 µM] | Potency [3] | Potency [6] | Potency [4] | Potency [5]

CCN(CCCc1ccccc1)CCCc1ccccc1
inactive: Potency [1] | Potency [2] | Potency [7] | activity change, positive = activation [8] -7.88% [at 42.5 µM] | Potency [3] | Potency [4] | Potency [5]

O=C1CCCCC1C1CCCCC1 (stereo not drawn)
inactive: Potency [9] | outcome [10] | Potency [2] | Potency [3] | Potency [6] | Potency [4] | Potency [5]

O=C1N(c2ccccc2)c2ccccc2C1(Cc1ccncc1)Cc1ccncc1
inactive: Potency [1] | Potency [2] | Potency [7] | activity change, positive = activation [8] 5.08% [at 42.5 µM] | Potency [3] | Potency [6] | Potency [4] | Potency [5]

CCCCc1ccc2nc(NC(=O)OC)[nH]c2c1
active: activity change, positive = activation [8] 17.3% [at 42.5 µM]
inactive: outcome [10] | Potency [2] | Potency [7] | Potency [3] | Potency [4] | Potency [5]

COc1cc2c(cc1N)oc1ccccc12
inactive: outcome [10] | Potency [2] | Potency [7] | Potency [3] | Potency [4] | Potency [5]

CN1C(=O)CC(c2ccccc2)C1=O (stereo not drawn)
inactive: Potency [1] | Potency [2] | Potency [3] | Potency [4] | Potency [5]

NC(=O)Cc1cccc(C(=O)c2ccccc2)c1N
inactive: Potency [1] | Potency [2] | Potency [3] | Potency [6] | Potency [4] | Potency [5]

Cc1ccc([N+](=O)[O-])cc1Cl
inactive: Potency [1] | Potency [2] | Potency [7] | Potency [3] | Potency [6] | Potency [4] | Potency [5]
active: activity change, positive = activation [8] 14.6%

ClC(Cl)Cl
inactive: Potency [2] | Potency [7] | activity change, positive = activation [8] -1.48% | Potency [3] | Potency [6] | Potency [4] | Potency [5]

Nc1cccc(S(=O)(=O)O)c1
inactive: Potency [9] | Potency [2] | Potency [3] | Potency [4] | Potency [5]

Cc1nc(-c2ccccn2)ncc1C(=O)Nn1cc(C)c2cc(F)ccc21
active: Potency [7] 54.5 µM | Potency [6] 1.55 µM
inactive: Potency [2] | activity change, positive = activation [8] -53.1% | Potency [3] | Potency [4] | Potency [5]

OCC(CBr)(CBr)CBr
inactive: Potency [1] | Potency [2] | Potency [3] | Potency [4] | Potency [5]

CCCCCCCCc1ccc(S(=O)(=O)O)cc1
inactive: Potency [9] | Potency [2] | Potency [3] | Potency [6] | Potency [4] | Potency [5]

O=Cc1ccc(O)c(O)c1O
inactive: Potency [1] | Potency [2] | Potency [3] | Potency [6] | Potency [4] | Potency [5]

Cc1c(-c2ccccc2)oc2c(C(=O)OCCN3CCCCC3)cccc2c1=O
inactive: Potency [1] | Potency [2] | Potency [3] | Potency [4] | Potency [5]

COc1ccccc1OCC(O)COC(N)=O (stereo not drawn)
inactive: Potency [1] | Potency [2] | Potency [7] | activity change, positive = activation [8] 6.93% [at 42.5 µM] | Potency [3] | Potency [6] | Potency [4] | Potency [5]

CCCCNC(=S)NCCCC
inactive: Potency [9] | outcome [10] | Potency [2] | activity change, positive = activation [8] -66.6% | Potency [3] | Potency [6] | Potency [4] | Potency [5]
active: Potency [7] 68.6 µM

CC(C)O
inactive: Potency [2] | Potency [3] | Potency [6] | Potency [4] | Potency [5]

ICCc1ccccc1
inactive: Potency [2] | activity change, positive = activation [8] -17.9% | Potency [6] | Potency [4]
active: Potency [3] 19.1 µM | Potency [5] 9.57 µM

Clc1cccc(-c2cc(Cl)cc(Cl)c2)c1
active: Potency [1] 53 µM
inactive: Potency [7] | activity change, positive = activation [8] -3.25% | Potency [3] | Potency [6] | Potency [4] | Potency [5]

CN1CCN(C2=Nc3ccccc3Oc3ccc(Cl)cc32)CC1
inactive: Potency [1] | Potency [2] | activity change, positive = activation [8] -21.9% [at 42.5 µM] | Potency [3] | Potency [6] | Potency [4] | Potency [5]

CCCCNc1cc(C(=O)O)cc(S(N)(=O)=O)c1Oc1ccccc1
inactive: Potency [1] | Potency [2] | Potency [3] | Potency [6] | Potency [4] | Potency [5]

CCCOc1ccc2c(c1)CC[C@@H]1[C@@H]2CC[C@]2(C)C(OC)CC[C@@H]12 (stereo partly drawn)
inactive: Potency [1] | Potency [7] | activity change, positive = activation [8] -2.22% [at 42.5 µM] | Potency [3] | Potency [6] | Potency [4] | Potency [5]

CCOC(=O)CS
inactive: Potency [9] | outcome [10] | Potency [2] | activity change, positive = activation [8] -14.3% | Potency [3] | Potency [6] | Potency [4] | Potency [5]

CC1(C)O[C@@H]2C[C@H]3[C@@H]4CCC5=CC(=O)CC[C@]5(C)[C@@]4(F)[C@@H](O)C[C@]3(C)[C@]2(C(=O)CCl)O1
inactive: Potency [2] | Potency [3] | Potency [4] | Potency [5]

CCOc1ccc(NS(=O)(=O)c2ccc(N)cc2)nn1
inactive: Potency [1] | Potency [2] | Potency [3] | Potency [4] | Potency [5]

O=C(O)CN(CCN(CC(=O)O)CC(=O)O)CCN(CC(=O)O)CC(=O)O
inactive: activity change, negative = cytotoxicity [1] -7.94% [at 15.8 µM] | activity change, negative = cytotoxicity [2] 0.16% [at 31.6 µM] | activity, negative = inhibition [7] 11.2% [at 19 µM] | activity change, positive = activation [8] 5.66% [at 19 µM] | activity change, negative = cytotoxicity [3] 0.5% [at 15.8 µM] | cytotoxicity [4] 4.99% [at 15.8 µM] | activity change, negative = cytotoxic [5] 0.22% [at 15.8 µM]
